Each structure is given as a SMILES string. The panel holds about 79,000 compounds, 15% with a hit somewhere; the sample as a whole holds those more often. Unmarked numbers belong to inactive results. Activity calls are given as the source filed them. Cut-off read from the data, not from the text of the source: active = growth inhibition above about 70%; inactive = the rest.

Assay [1] is described as follows: NCI Yeast Anticancer Drug Screen. Data for the rad50 strain (AID 155).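 Note: 0% = growth of vehicle-only cultures of the same strain.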 The conditions noted are these: S. cerevisiae rad50 strain growth inhibition; at 50.0 µM; hits give high values. An outline of the steps: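 Genetically altered yeast (DNA repair pathway); compound treatment; growth inhibition vs vehicle ctrl.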
Assay [2] in a line: NCI Yeast Anticancer Drug Screen. Data for the mec2-1 strain (AID 157). The conditions noted are these: S. cerevisiae mec2-1 strain, at 50.0 µM, hits give high values. In outline: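 mec2-1 yeast strain, carrying an alteration in DNA damage repair or cell cycle control, was exposed to compounds; growth inhibition was measured relative to vehicle-treated controls.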
A short description of assay [3]: NCI Yeast Anticancer Drug Screen. Data for the sgs1 mgt1 strain (AID 161).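 Note: 0% = growth of cultures given vehicle only.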 The conditions noted are these: S. cerevisiae sgs1 mgt1 strain, at 50.0 µM, hits give high values. In outline:
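Yeast cells carrying a defined DNA-repair defect were exposed to test compounds. Growth inhibition was measured relative to vehicle-treated controls.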

Assay [4] can be described thus: NCI Yeast Anticancer Drug Screen. Data for the cln2 rad14 strain (AID 165).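 Note: 0% = growth equal to vehicle treated cultures.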 The conditions noted are these: S. cerevisiae cln2 rad14 strain, at 50.0 µM, hits give high values. In outline: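 Yeast carrying cln2 and rad14 alterations (cell cycle control and DNA damage repair) were exposed to compounds. Growth inhibition was measured against vehicle-treated controls.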

A short description of assay [5]: NCI Yeast Anticancer Drug Screen. Data for the bub3 strain (AID 167). The conditions noted are these: S. cerevisiae bub3 mutant strain, at 50.0 µM, hits give high values. An outline of the steps: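 Yeast carrying a defined mutation is treated with each compound, and growth is compared with that of vehicle-exposed cells to give inhibition.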
Assay [6] in a line: NCI Yeast Anticancer Drug Screen. Data for the mlh1 rad18 strain (AID 175). The conditions noted are these: S. cerevisiae mlh1 rad18 strain growth inhibition; at 50.0 µM; hits give high values. In outline:
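Growth inhibition of the yeast strain was measured after compound exposure and expressed relative to vehicle-treated controls. The strain carries defined defects in DNA damage repair.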

In the case of `CCC(=O)CCN(CC)CC`, the growth inhibition in assay [1] is -39.6%; in assay [2], -33.3%; in assay [3], -55.8%; in assay [4], -5%; in assay [5], -35.3%; in assay [6], -40.4%.

Turning to `O.[Cl][Co]([Cl])[Cl].c1c[nH]cn1.c1c[nH]cn1`, the growth inhibition is -0.85% in assay [1]; -5.6% in assay [2]; 15% in assay [3]; 1.95% in assay [4]; 8.4% in assay [5]; -2.7% in assay [6].

Take `CCC(CC)(CO)CO`: the growth inhibition in assay [1] is 8.75%; in assay [2], -5.75%; in assay [3], -4.3%; in assay [4] it was 16.1%; in assay [5], -0.55%; in assay [6] it was -1.55%.

For the compound `COC(=O)CC(=O)C[P+](c1ccccc1)(c1ccccc1)c1ccccc1`, the growth inhibition in assay [1] is 6.5%; in assay [2], -19.1%; in assay [3] it was 14.8%; in assay [4], 18.4%; in assay [5], -18.1%; in assay [6] it was 5.4%.

For the compound `COC(=O)/C=C/CCOS(C)(=O)=O`, the growth inhibition was 9.6% in assay [1]; -35% in assay [2]; 0.55% in assay [3]; -39% in assay [4]; -3.25% in assay [5]; 16.5% in assay [6].

On to `N#CC(C#N)=CNC(=S)Nc1ccc(Cl)c(Cl)c1`, for which the growth inhibition in assay [1] was 44.1%; in assay [2], 39.7%; in assay [3], 47.6%; in assay [4] it was 37.7%; in assay [5], 36%; in assay [6] it was 62.5%.

On to `N#CCc1ccccc1C(C#N)C(=O)CCC(=O)C(C#N)c1ccccc1CC#N` (stereo unspecified), for which the growth inhibition is 45.6% in assay [1]; 26.1% in assay [2]; 22.6% in assay [3]; -28.4% in assay [4]; 6.75% in assay [5]; 44.7% in assay [6].

Regarding `O=C(O)C(O)c1cccc([N+](=O)[O-])c1` (stereo unspecified), the growth inhibition in assay [1] is 11.1%; in assay [2], 11.7%; in assay [3], -8.8%; in assay [4] it was -7.05%; in assay [5], -32.2%; in assay [6], -12.9%.

For the compound `CC(C)C(=O)/C=C/c1ccc(Cl)c(Cl)c1`, the growth inhibition in assay [1] was 41.2%; in assay [2], 28.2%; in assay [3] it was 26.4%; in assay [4] it was -1.85%; in assay [5], 18.9%; in assay [6], 26.8%.

`Cc1cnc2cc(Cl)ccc2c1SCC(=O)O`: the growth inhibition in assay [1] is 3.6%; in assay [2] it was -39.7%; in assay [3], -42.9%; in assay [4], -24.4%; in assay [5], -36.6%; in assay [6], 1.05%.

In the case of `O=C1C=C(Oc2ccccc2)C(=O)C=C1Oc1ccccc1`, the growth inhibition was -8.15% in assay [1]; -3.55% in assay [2]; -27.1% in assay [3]; -23.8% in assay [4]; 14.3% in assay [5]; -11.1% in assay [6].

Consider `COC(=O)c1cc(=O)n(C)[nH]1`, for which the growth inhibition in assay [1] was -0.55%; in assay [2], 4.7%; in assay [3], 0.75%; in assay [4], -58.2%; in assay [5], 6.65%; in assay [6], -1.05%.

`O=C(NC(=O)c1ccc(Cl)c(Cl)c1)Nc1ccc(Cl)cc1`: the growth inhibition in assay [1] was -1.45%; in assay [2] it was -13.8%; in assay [3], -6.35%; in assay [4], -32.6%; in assay [5] it was 11.2%; in assay [6] it was 8%.

With `NC(=O)N/N=C(\Cc1nc2ccc(Cl)cc2[nH]c1=O)C(=O)Nc1ccc(Cl)cc1Cl`, the growth inhibition in assay [1] is 11.9%; in assay [2], 11.8%; in assay [3] it was 7.2%; in assay [4], -30.1%; in assay [5], -0.85%; in assay [6] it was 15.2%.

In the case of `CC(C)=CCSC(N)N`, the growth inhibition is 14.4% in assay [1]; 21.1% in assay [2]; 24.1% in assay [3]; 9.35% in assay [4]; 17.4% in assay [5]; -1.7% in assay [6].

With `COc1ccc(/C=N/NC(=O)NCCCN(C)C)cc1`, the growth inhibition is 3.3% in assay [1]; -29% in assay [2]; -9.9% in assay [3]; -5% in assay [4]; -23.9% in assay [5]; -7.65% in assay [6].

With `CCOC(=O)c1c(C)c(C)n2c1NC(=O)C2`, the growth inhibition in assay [1] is -4.5%; in assay [2], -4.6%; in assay [3], -37.5%; in assay [4], -36.8%; in assay [5], -30.6%; in assay [6], -13.9%.

Turning to `COc1c(NC(=O)Nc2ccc(F)c([N+](=O)[O-])c2)cccc1[N+](=O)[O-]`, the growth inhibition in assay [1] is 7.85%; in assay [2], 22.1%; in assay [3], 10%; in assay [4], 2.8%; in assay [5], 20.1%; in assay [6], 27.8%.

With `COC(=O)C1CCCN1C(=O)C(C)=O` (stereo unspecified), the growth inhibition in assay [1] was 16.9%; in assay [2], 10.4%; in assay [3], -4.85%; in assay [4] it was -40.5%; in assay [5], 5.4%; in assay [6], -5.45%.

Take `COc1ccc(CN2CCCN(Cc3ccc(OC)cc3OC)C2c2cc(OC)ccc2OC)c(OC)c1`: the growth inhibition in assay [1] is -0.85%; in assay [2], -0.85%; in assay [3], 1.3%; in assay [4], 10.5%; in assay [5], -1.85%; in assay [6], -0.4%.

Take `C/C=C(/C)C(=O)O[C@H]1C(C)=C[C@]23C(=O)[C@@H](C=C(COC(C)=O)[C@@H](O)[C@]12O)[C@H]1[C@@H](C[C@H]3C)[C@@]1(C)OC(=O)/C(C)=C\C`: the growth inhibition was 58.7% in assay [1]; 60.4% in assay [2]; 60.6% in assay [3]; 76.3% (active) in assay [4]; 56.8% in assay [5]; 59.2% in assay [6].

Source of the values: PubChem BioAssay (NCI).
